PubChem BioAssay AID588397 (National Center for Advancing Translational Sciences (NCATS), 2011)
Among all 1,300 compounds or so, about 1,000 (77%) were called active. Not shown: some 7% with an inconclusive outcome. The set was probably picked from earlier hits. This is one part of the list. Values without a mark were called inactive. The call rests on the fitted dose curve; in most records, active means well fitted inhibition curve with a large enough effect; inconclusive means small, poorly fitted or top-dose-only effect; inactive means no such curve, though single readings can be large or run the other way.

Test: qHTS of small molecules that selectively kill Giardia lamblia: Hit Validation.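 Further: viability measured as ATP content by luminescence so killing lowers signal; trophozoites exposed to compounds for 48 h anaerobically at 37 °C; nearly all actives have a fitted effect of over 65% in size.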
Conditions: Giardia lamblia trophozoite viability, dose-response; series mostly up to 38.3 µM; activity change, negative = killing: at the top concentration
Outline: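 Media and compound were dispensed first, then trophozoites at 100 cells/well; plates sat 48 hrs at 37 deg C without oxygen before ATP luminescence reagent was added and read after 15-30 min at room temperature.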
On the % scale 0 is the no-effect control and ±100 the full control effect; potency means the concentration at half of the fitted maximal effect.

Compound | Potency | activity change, negative = killing
COCCn1c(C)cc(C(=O)COc2cccnc2[N+](=O)[O-])c1C | 1.3 µM (active) | 
CC(=NN1CC(=O)NC1=O)c1ccc([N+](=O)[O-])o1 | 1.45 µM (active) | 
Cn1c([N+](=O)[O-])cnc1N1CCN(c2nncs2)C1=O | 0.365 µM (active) | 
CCNc1nc(NCC)nc(-n2nc(C)cc2C)n1 |  | -58.2%
CN(C)c1nc(=Nc2cccc(Cl)c2)ss1 | 11.6 µM (active) | 
Cc1[nH]n(S(=O)(=O)c2ccccc2)c(=O)c1N=Nc1cccc(Cl)c1 | 4.6 µM (active) | 
O=[N+]([O-])c1nn(-c2ccc3c(c2)OCCO3)n(O)c1=NC1CCCCCC1 | 2.05 µM (active) | 
CC1CCN(c2c([N+](=O)[O-])nn(-c3ccc4c(c3)OCCO4)[n+]2[O-])CC1 | 1.03 µM (active) | 
CN(C(=O)CSc1nc2ccc([N+](=O)[O-])cc2s1)C1CCS(=O)(=O)C1 (centres undefined) | 1.45 µM (active) | 
Cc1ccccc1C(=O)N/N=C/c1ccc([N+](=O)[O-])s1 | 1.45 µM (active) | 
O=C(COc1cccnc1[N+](=O)[O-])Nc1cccc2ccccc12 | 4.6 µM (active) | 
CC(=O)Nc1ccc(S(=O)(=O)NCCC(=O)N2CCN(c3ccccc3Cl)CC2)cc1 |  | -25.3%
CCOC(=O)Cc1csc(NC(=S)NC(=O)c2ccc(C)cc2)n1 | 7.29 µM (active) | 
CN(C)C(=O)c1cc([N+](=O)[O-])cc([N+](=O)[O-])c1N(C)C | 0.818 µM (active) | 
COc1ccc(C(=O)c2c3ccc([N+](=O)[O-])cc3[n+]([O-])n2CCCC(N)=O)cc1 | 4.1 µM (active) | 
Cc1nc(C)c(C(=O)Nc2ncc([N+](=O)[O-])s2)o1 | 1.16 µM (active) | 
COC(=O)[C@]1(Cc2ccccc2)N[C@H](CN(C)C(=O)c2ccccc2)[C@@H]2C(=O)N(C)C(=O)[C@@H]21 |  | -1.17%
CC(=O)O[C@@H]1[C@@H](O)CN[C@@H]1Cc1ccccc1 | 0.579 µM (active) | 
c1cc(-c2cc3cc(N4CCOCC4)ccc3o2)cs1 | 2.05 µM (active) | 
O=C(CCC(=O)Nc1ccc(Cl)cc1Cl)N/N=C/c1ccc([N+](=O)[O-])o1 | 0.818 µM (active) | 

Compound | Potency | activity change, negative = killing
O=C(Nc1cccc(NC(=O)c2cccs2)c1)c1ccc([N+](=O)[O-])o1 | 0.729 µM (active) | 
O=C(Nc1cccc(S(=O)(=O)N2CCCCC2)c1)c1ccc([N+](=O)[O-])o1 | 0.729 µM (active) | 
Cc1cc(C(=O)N/N=C/c2ccc([N+](=O)[O-])s2)c2ccccc2n1 | 2.9 µM (active) | 
O=[N+]([O-])c1ncc(Br)cc1Nc1ccccc1 | 0.516 µM (active) | 
O=C(c1ccc([N+](=O)[O-])o1)N1CCN(c2nc3ccc(F)cc3s2)CC1 | 1.83 µM (active) | 
O=[N+]([O-])c1nn(-c2ccc3c(c2)OCCO3)n(O)c1=NCCC1=CCCCC1 | 1.63 µM (active) | 
O=C(c1ccc([N+](=O)[O-])o1)N1CCN(Cc2ccccc2)CC1 | 6.5 µM (active) | 
COC(=O)Nc1nc2ccc(C(=O)c3cccs3)cc2[nH]1 | 0.23 µM (active) | 
O=C(N/N=C/c1ccc([N+](=O)[O-])o1)c1cn(-c2ccccc2)nc1-c1ccc(Cl)cc1 | 1.03 µM (active) | 
CC1(C)Oc2ccc3ccc(=O)oc3c2C(/C=N/O)C1=O (centres undefined) |  | 5.31%
O=C1C2C3C=CC(C3)C2C(=O)N1Nc1ccc([N+](=O)[O-])cc1[N+](=O)[O-] (centres undefined) | 4.1 µM (active) | 
O=[N+]([O-])c1ccc2nc(-c3ccc(OC(F)F)cc3)cn2c1 | 2.31 µM (active) | 
Cc1ccc(C(=O)N/N=C/c2ccc([N+](=O)[O-])s2)cc1 | 1.03 µM (active) | 
CC(=O)Nc1nc(-c2cc([N+](=O)[O-])cs2)cs1 | 1.16 µM (active) | 
Cc1ncc([N+](=O)[O-])n1CCOC(=O)c1ccc(Cl)cc1Cl | 0.818 µM (active) | 
C[C@]12c3[nH]c4ccc(Cl)cc4c3CCN1C(=O)[C@@H](CC(=O)NCCN1CCOCC1)C[C@@H]2C(=O)N1CCOCC1 |  | -36.2%
O=C(Nc1ncccn1)c1ccc([N+](=O)[O-])o1 | 1.3 µM (active) | 
Cc1cc(NC(=O)c2ccc([N+](=O)[O-])o2)ccc1NC(=O)c1ccco1 | 0.918 µM (active) | 
COc1ccc2oc(=Nc3ccccc3)c(-c3nc4ccccc4[nH]3)cc2c1 | 4.1 µM (active) | 
COc1ccc(N(CC(=O)N/N=C/c2cccc(OC)c2OC)S(=O)(=O)c2ccccc2)cc1 |  | -8.54%

Compound | Potency | activity change, negative = killing
COc1ccccc1C(=O)NC(=O)OCCn1c(C)cnc1[N+](=O)[O-] | 0.579 µM (active) | 
COc1ccc(-n2c(C)cc(C(=O)COc3ccc(C)nc3[N+](=O)[O-])c2C)cc1 | 1.83 µM (active) | 
CC(=O)Oc1ccc2c(=O)c(Oc3ccccc3[N+](=O)[O-])coc2c1 | 3.26 µM (active) | 
Cc1ccc2nc(N/N=C\c3ccc([N+](=O)[O-])o3)nc(-c3ccccc3)c2c1 | 0.46 µM (active) | 
Cc1oc2cc([N+](=O)[O-])c(O)c([N+](=O)[O-])c2c1C(=O)c1ccc(Cl)cc1 | 2.59 µM (active) | 
COc1ccc(OCC(=O)NNC(=O)C2CCN(c3ncnc4sc(C)c(C)c34)CC2)cc1 |  | -39.1%
Cc1cnc([N+](=O)[O-])n1CCOC(=O)NC(=O)c1ccccc1Cl | 1.16 µM (active) | 
COc1ccc(-c2nc3ccccc3n2OCC(=O)O)cc1 | 5.79 µM (active) | 
Cc1cc(N/N=C/c2ccc([N+](=O)[O-])o2)nc2ccccc12 | 1.83 µM (active) | 
Cc1cccc(NC(=O)c2ccc([N+](=O)[O-])o2)c1C | 1.83 µM (active) | 
CC1S/C(=C(\C#N)C(N)=O)N(c2ccc(F)cc2)C1=O (centres undefined) |  | 1.62%
O=C(Nc1nnc(SCC(=O)N2CCOCC2)s1)c1ccccc1 | 5.16 µM (active) | 
O=C1c2ccccc2C(=O)C1c1ccncc1 | 7.29 µM (active) | 
O=C1c2ccccc2C(=O)c2[nH]cnc21 | 2.59 µM (active) | 
NC(=O)c1ccc(NC(=O)COc2ccc([N+](=O)[O-])cc2Cl)cc1 | 1.16 µM (active) | 
O=C(COc1cccnc1[N+](=O)[O-])c1c[nH]c2ccccc12 | 5.16 µM (active) | 
Cc1ccc2nccnc2c1 | 1.3 µM (active) | 
O=C(NN1C(=O)c2ccccc2NC1c1ccc([N+](=O)[O-])o1)c1ccccc1 (centres undefined) | 1.03 µM (active) | 
CC(C)CC(=O)NC(=S)NNC(=O)c1ccc([N+](=O)[O-])cc1 | 1.3 µM (active) | 
